A short description of test [1]: ATG_TGFb_CIS: Attagene CIS-FACTORIAL HepG2 Assay for human Transforming Growth Factor (TGF) (AID 2282967; active means hit-call score of the fitted dose curve at least 0.9, where 1 is the maximum; inactive means score below 0.9). The settings on record: HepG2 Attagene CIS TGFb reporter, mRNA transcription; actives raise or lower the signal. The method, boiled down: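 Bidirectional fitting relative to DMSO gave the endpoint. Underlying data: reporter mRNA from HepG2 cells carrying transiently transfected cis-regulated reporter constructs, harvested 24 h after dosing and analyzed by RT-PCR and capillary electrophoresis.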

A short description of test [2]: ATG_VDRE_CIS: Attagene CIS-FACTORIAL HepG2 Assay for human Vitamin D Receptor Element (VDRE) (AID 2282968; active means hit-call score of the fitted dose curve at least 0.9, where 1 is the maximum; inactive means score below 0.9). The settings on record: HepG2 VDRE cis-reporter transcription, actives raise or lower the signal. A digest of the protocol: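 Transfected HepG2 reporter cells, chemical treatment 24 h. RNA isolated, cDNA amplified with reporter-specific primers, products analysed by capillary electrophoresis. Endpoint fitted in both directions versus DMSO.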

For test [3], the target named is Estrogen receptor (Homo sapiens) (UniProt P03372). Briefly: ATG_ERa_TRANS: Attagene TRANS-FACTORIAL HepG2 Assay for human Estrogen Receptor alpha (ERa) (AID 2282970). The settings on record: HepG2 Attagene TRANS ERa GAL4 reporter, mRNA. The method, boiled down:
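Reporter transcripts were measured 24 h after dosing by RT-PCR with fluorescent primer extension and capillary electrophoresis. The system is transiently transfected HepG2 expressing exogenous NR-Gal4 chimeras driving GAL4-UAS reporters; DMSO is the baseline.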

In test [4] the target is X-box-binding protein 1 (Homo sapiens) (UniProt P17861). Description: ATG_Xbp1_CIS: Attagene CIS-FACTORIAL HepG2 Assay for human X-box Binding Protein 1 (XBP1) (AID 2282972; active means hit-call score of the fitted dose curve at least 0.9, where 1 is the maximum; inactive means score below 0.9). Particulars: HepG2 XBP1 cis-element reporter, Attagene multiplex; actives raise or lower the signal. The method, boiled down:
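Human hepatoma HepG2, cis-element reporter system, 24 h treatment; mRNA quantified by RT-PCR/CE fluorescence; fit relative to DMSO.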

Test [5] can be described thus: ATG_GAL4_TRANS: Attagene TRANS-FACTORIAL HepG2 Assay for GAL4 (Internal Marker) (AID 2282976). Particulars: HepG2 Attagene TRANS GAL4 internal marker reporter. A digest of the protocol:
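In transfected human HepG2 liver cells dosed 24 h, GAL4 reporter mRNA serves as a baseline marker. Detection by RT-PCR with fluorescent capillary electrophoresis, activity fitted upward relative to DMSO.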

The target of test [6] is Glucocorticoid receptor (Homo sapiens) (UniProt P04150). Description: ATG_GR_TRANS: Attagene TRANS-FACTORIAL HepG2 Assay for human Glucocorticoid Receptor (GR) (AID 2282978).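 Further: activators score as hits since higher reporter transcript over DMSO is fitted.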 The settings on record: HepG2 Attagene TRANS GR reporter, mRNA transcription. The method, boiled down:
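Transient MRTU transfection of HepG2 (GAL4-UAS reporters, exogenous NR-GAL4 chimeras), 24 h dosing. Readout: reporter transcript via RT-PCR + capillary electrophoresis fluorescence. Positive direction vs DMSO baseline.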

Test [7] has as its target Hepatocyte nuclear factor 4-alpha (Homo sapiens) (UniProt P41235). Description: ATG_HNF4a_TRANS: Attagene TRANS-FACTORIAL HepG2 Assay for human Hepatocyte Nuclear Factor 4 alpha (HNF4a) (AID 2282982). Particulars: HepG2 HNF4a transactivation reporter, mRNA readout. The method, boiled down:
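Using HepG2 liver cells transfected with GAL4-UAS reporter units, chemical-induced mRNA increases were assessed after 24 hours. Fluorescent RT-PCR fragments were separated by capillary electrophoresis and compared with DMSO negative controls.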

Test [8] is described as follows: ATG_M_06_TRANS: Attagene TRANS-FACTORIAL HepG2 Assay for M06 Transcription Factor (Internal Marker) (AID 2282983). Particulars: HepG2 Attagene TRANS M06 internal marker reporter. The method, boiled down: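 Background-control reporter readout: after 24 h chemical exposure of transiently transfected HepG2 (GAL4-UAS reporter units), mRNA quantified by RT-PCR with fluorescent labeling and capillary electrophoresis. Gain-of-signal fitting against DMSO baseline.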

Test [9] deals with Transcriptional activator Myb (Homo sapiens) (UniProt P10242). Description: ATG_Myb_CIS: Attagene CIS-FACTORIAL HepG2 Assay for human Myeloblastosis (Myb) Proto-Oncogene Transcription Factor (AID 2282986; active means hit-call score of the fitted dose curve at least 0.9, where 1 is the maximum; inactive means score below 0.9). Particulars: HepG2 Attagene CIS-FACTORIAL Myb reporter transcription; actives raise or lower the signal. The method, boiled down:
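HepG2, transient MRTU transfection (cis-element promoters, endogenous TF activity), 24 h compound exposure. Readout: reporter mRNA via RT-PCR, 6-FAM labeling, HpaI digest, capillary electrophoresis. Gain/loss fit vs DMSO.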

The target in test [10] is Nuclear respiratory factor 1 (Homo sapiens) (UniProt Q16656). Description: ATG_NRF1_CIS: Attagene CIS-FACTORIAL HepG2 Assay for human Nuclear Respiratory Factor 1 (NRF1) Orphan Gene (AID 2282987; active means hit-call score of the fitted dose curve at least 0.9, where 1 is the maximum; inactive means score below 0.9). The settings on record: HepG2 NRF1 cis-element reporter, Attagene multiplex; actives raise or lower the signal. A digest of the protocol:
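Endogenous NRF1-driven reporter transcription measured in transiently transfected human HepG2 liver cells. Readout: reporter mRNA by RT-PCR and capillary electrophoresis with fluorescence detection, 24 h post-dosing. Gain or loss of signal fitted relative to DMSO baseline.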

The nature of test [11]: ATG_M_19_TRANS: Attagene TRANS-FACTORIAL HepG2 Assay for M19 Transcription Factor (Internal Marker) (AID 2282974). The settings on record: HepG2 Attagene TRANS-FACTORIAL M19 internal marker reporter. A digest of the protocol: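 24 h chemical exposure of transiently transfected HepG2 (MRTU library). RNA → oligo(dT) RT → PCR → 6-FAM labelling → HpaI cut → CE fluorescence. Positive-direction fit vs DMSO baseline; background internal-marker readout.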

Test [12] concerns the target Bile acid receptor (Homo sapiens) (UniProt Q96RI1). Description: ATG_FXR_TRANS: Attagene TRANS-FACTORIAL HepG2 Assay for Farnesoid X Receptor (FXR) (AID 2282979).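 Further: hits raise reporter mRNA above DMSO so AC50 marks FXR activation.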 Particulars: HepG2 Attagene TRANS FXR-GAL4 reporter transcription. A digest of the protocol: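 Reporter transcripts from transfected HepG2 cells were measured 24 h after dosing, using RT-PCR with capillary electrophoresis of 6-FAM-labelled fragments. The read-out reflects activity of exogenous FXR-Gal4 chimera on GAL4-UAS units, with induction relative to DMSO.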

Test [13] addresses Oxysterols receptor LXR-alpha (Homo sapiens) (UniProt Q13133). Briefly: ATG_LXRa_TRANS: Attagene TRANS-FACTORIAL HepG2 Assay for human Liver X Receptor alpha (LXRa) (AID 2282980). The settings on record: HepG2 Attagene TRANS reporter, LXRa transactivation. The method, boiled down:
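Chemical-induced reporter mRNA measured by RT-PCR with fluorescent labelling and capillary electrophoresis after 24 h dosing of transiently transfected HepG2 cells expressing exogenous NR-Gal4 chimeras; increases scored against DMSO baseline.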

The target of test [14] is Oxysterols receptor LXR-beta (Homo sapiens) (UniProt P55055). Description: ATG_LXRb_TRANS: Attagene TRANS-FACTORIAL HepG2 Assay for human Liver X Receptor beta (LXRb) (AID 2282981). The settings on record: HepG2 Attagene TRANS GAL4-LXRb reporter, mRNA. The method, boiled down:
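Liver-derived HepG2 cells transfected with Gal4-responsive reporters were dosed for 24 h. Activation was scored as rise in reporter mRNA, by RT-PCR and capillary electrophoresis, above DMSO baseline.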

Test [15] is described as follows: ATG_M_32_TRANS: Attagene TRANS-FACTORIAL HepG2 Assay for M32 Transcription Factor (Internal Marker) (AID 2282984).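 Further: transcript level of a background control reporter unit measured by RT-PCR and capillary electrophoresis.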 Particulars: HepG2 Attagene TRANS M32 internal marker reporter. The method, boiled down:
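Fluorescence-detected mRNA induction, HepG2 liver cells, 24 h after dosing. Multiple GAL4-UAS reporter units introduced by transient transfection; background-control endpoint analysed for gain of signal against DMSO.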

In test [16] the target is Nuclear receptor subfamily 4 group A member 2 (Homo sapiens) (UniProt P43354). Description: ATG_NURR1_TRANS: Attagene TRANS-FACTORIAL HepG2 Assay for human Nuclear Receptor Related Protein 1 (NURR1) (AID 2282985). The settings on record: HepG2 Attagene TRANS reporter, mRNA readout. A digest of the protocol: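 Chimeric NR-Gal4 proteins were expressed in human HepG2 cells bearing GAL4-UAS reporter units, and induced reporter mRNA was quantified 24 h post-dosing by RT-PCR and capillary electrophoresis.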

The target in test [17] is Steroid hormone receptor ERR1 (Homo sapiens) (UniProt P11474). Briefly: ATG_ERRa_TRANS: Attagene TRANS-FACTORIAL HepG2 Assay for human Estrogen-Related Receptor alpha (ERRa) (AID 2282971). Particulars: HepG2 Attagene TRANS reporter, ERRa transactivation. A digest of the protocol: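 Reporter transcripts from ERRa-Gal4 chimera activity measured in transiently transfected human HepG2 cells 24 hours after dosing, using RT-PCR with 6-FAM primer extension, HpaI digestion and capillary electrophoresis; DMSO is baseline.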

In test [18] the target is Androgen receptor (Homo sapiens) (UniProt P10275). Briefly: ATG_AR_TRANS: Attagene TRANS-FACTORIAL HepG2 Assay for human Androgen Receptor (AR) (AID 2282973). The settings on record: HepG2 Attagene TRANS-FACTORIAL AR reporter transcription. A digest of the protocol: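 Transcriptional activity of an exogenous AR–Gal4 fusion read as GAL4-UAS reporter transcript levels in transfected human HepG2 cells after 24 h dosing. Detection via RT-PCR, 6-FAM labelling, HpaI digest and capillary electrophoresis; increase over DMSO baseline.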

Test [19] addresses Estrogen-related receptor gamma (Homo sapiens) (UniProt P62508). Briefly: ATG_ERRg_TRANS: Attagene TRANS-FACTORIAL HepG2 Assay for human Estrogen-Related Receptor gamma (ERRg) (AID 2282977).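 Further: hits increase reporter signal over DMSO so potencies reflect activators.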 Particulars: HepG2 Attagene TRANS reporter, ERRg transactivation. A digest of the protocol: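 Exogenous NR-Gal4 chimera activity was assessed in HepG2 cells bearing transfected GAL4-UAS reporters. After 24 h dosing, total RNA underwent RT-PCR, fluorescent primer extension and HpaI digestion before capillary electrophoresis, with gain of signal scored against DMSO.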

Records with an inconclusive call do not appear. The source made the active and inactive calls. How the source made its calls, unless noted: active means hit-call score of the fitted dose curve at least 0.9, where 1 is the maximum; inconclusive means response in the unintended direction; inactive means score below 0.9.

Sequence of Glucocorticoid receptor (Homo sapiens) (P04150 whole entry, looked up, the tested form may be a part): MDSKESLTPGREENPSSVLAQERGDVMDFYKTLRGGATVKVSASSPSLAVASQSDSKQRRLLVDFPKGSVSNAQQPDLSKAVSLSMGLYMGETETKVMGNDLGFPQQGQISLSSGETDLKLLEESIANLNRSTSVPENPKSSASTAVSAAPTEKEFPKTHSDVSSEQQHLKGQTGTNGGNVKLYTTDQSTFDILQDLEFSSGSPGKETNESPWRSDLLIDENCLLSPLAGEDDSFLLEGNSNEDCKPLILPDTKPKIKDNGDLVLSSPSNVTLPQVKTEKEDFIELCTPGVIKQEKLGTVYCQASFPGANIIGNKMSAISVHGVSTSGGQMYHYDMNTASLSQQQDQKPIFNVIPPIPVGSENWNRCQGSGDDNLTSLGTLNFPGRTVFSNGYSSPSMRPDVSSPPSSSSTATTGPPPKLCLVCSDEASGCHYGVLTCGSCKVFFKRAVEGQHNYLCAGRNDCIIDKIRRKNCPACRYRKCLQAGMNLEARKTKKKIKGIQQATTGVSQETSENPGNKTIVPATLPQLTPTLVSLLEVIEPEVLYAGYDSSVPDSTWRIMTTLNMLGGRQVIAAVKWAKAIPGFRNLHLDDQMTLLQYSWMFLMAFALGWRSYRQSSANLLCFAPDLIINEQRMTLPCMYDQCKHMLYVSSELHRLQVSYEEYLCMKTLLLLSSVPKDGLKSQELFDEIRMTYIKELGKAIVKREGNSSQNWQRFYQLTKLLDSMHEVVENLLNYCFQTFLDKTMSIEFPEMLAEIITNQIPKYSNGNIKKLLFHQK
Sequence of Bile acid receptor (Homo sapiens) (Q96RI1 whole entry, looked up, the tested form may be a part): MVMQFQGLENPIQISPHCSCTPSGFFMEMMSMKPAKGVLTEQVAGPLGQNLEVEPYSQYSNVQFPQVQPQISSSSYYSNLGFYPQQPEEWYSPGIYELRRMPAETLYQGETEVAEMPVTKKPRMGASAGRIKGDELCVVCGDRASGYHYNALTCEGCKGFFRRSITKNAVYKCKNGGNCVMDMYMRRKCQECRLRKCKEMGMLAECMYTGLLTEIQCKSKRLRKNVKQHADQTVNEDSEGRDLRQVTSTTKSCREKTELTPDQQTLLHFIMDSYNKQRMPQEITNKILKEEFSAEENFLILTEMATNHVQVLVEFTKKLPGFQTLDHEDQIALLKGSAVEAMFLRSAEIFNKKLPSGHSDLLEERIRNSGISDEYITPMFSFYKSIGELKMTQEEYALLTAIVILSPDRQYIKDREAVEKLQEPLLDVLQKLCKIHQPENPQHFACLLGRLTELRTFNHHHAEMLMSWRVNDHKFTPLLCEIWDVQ
Sequence of Nuclear respiratory factor 1 (Homo sapiens) (Q16656 whole entry, looked up): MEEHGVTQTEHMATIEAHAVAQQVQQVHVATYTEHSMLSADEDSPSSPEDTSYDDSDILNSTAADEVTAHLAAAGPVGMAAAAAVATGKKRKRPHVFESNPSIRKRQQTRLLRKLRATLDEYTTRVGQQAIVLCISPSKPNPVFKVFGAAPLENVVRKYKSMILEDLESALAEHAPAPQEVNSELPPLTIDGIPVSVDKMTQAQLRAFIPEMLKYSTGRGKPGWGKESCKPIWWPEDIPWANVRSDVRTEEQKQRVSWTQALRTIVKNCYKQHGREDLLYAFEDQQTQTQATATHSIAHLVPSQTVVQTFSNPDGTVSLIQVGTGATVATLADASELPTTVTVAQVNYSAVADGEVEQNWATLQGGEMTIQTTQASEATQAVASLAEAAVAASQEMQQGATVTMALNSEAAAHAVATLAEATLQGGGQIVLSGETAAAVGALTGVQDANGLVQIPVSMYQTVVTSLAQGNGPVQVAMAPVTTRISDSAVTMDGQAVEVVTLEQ
Sequence of Transcriptional activator Myb (Homo sapiens) (P10242 whole entry, looked up): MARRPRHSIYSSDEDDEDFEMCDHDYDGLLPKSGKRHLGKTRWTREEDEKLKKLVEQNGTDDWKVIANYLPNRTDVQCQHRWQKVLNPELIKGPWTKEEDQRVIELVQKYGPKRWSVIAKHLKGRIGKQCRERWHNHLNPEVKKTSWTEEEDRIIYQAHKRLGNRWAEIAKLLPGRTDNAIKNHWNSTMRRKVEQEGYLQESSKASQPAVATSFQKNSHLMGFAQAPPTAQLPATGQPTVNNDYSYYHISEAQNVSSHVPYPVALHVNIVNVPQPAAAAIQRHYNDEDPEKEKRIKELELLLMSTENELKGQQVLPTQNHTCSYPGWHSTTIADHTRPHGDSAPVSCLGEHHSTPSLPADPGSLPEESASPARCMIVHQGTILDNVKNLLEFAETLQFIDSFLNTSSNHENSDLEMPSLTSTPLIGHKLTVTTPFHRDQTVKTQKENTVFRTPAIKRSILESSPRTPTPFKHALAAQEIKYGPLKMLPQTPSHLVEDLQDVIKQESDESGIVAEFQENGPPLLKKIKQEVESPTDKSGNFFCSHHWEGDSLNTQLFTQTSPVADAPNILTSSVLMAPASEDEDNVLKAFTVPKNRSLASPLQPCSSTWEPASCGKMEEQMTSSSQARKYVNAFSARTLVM
Sequence of X-box-binding protein 1 (Homo sapiens) (P17861 whole entry, looked up): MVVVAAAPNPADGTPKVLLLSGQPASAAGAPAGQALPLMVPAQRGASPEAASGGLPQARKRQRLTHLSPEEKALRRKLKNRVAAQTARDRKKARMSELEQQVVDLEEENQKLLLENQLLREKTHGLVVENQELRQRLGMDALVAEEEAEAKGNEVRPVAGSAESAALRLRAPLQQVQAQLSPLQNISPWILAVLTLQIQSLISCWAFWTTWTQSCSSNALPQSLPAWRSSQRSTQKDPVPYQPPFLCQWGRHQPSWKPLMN
Sequence of Estrogen receptor (Homo sapiens) (P03372 whole entry, looked up, the tested form may be a part): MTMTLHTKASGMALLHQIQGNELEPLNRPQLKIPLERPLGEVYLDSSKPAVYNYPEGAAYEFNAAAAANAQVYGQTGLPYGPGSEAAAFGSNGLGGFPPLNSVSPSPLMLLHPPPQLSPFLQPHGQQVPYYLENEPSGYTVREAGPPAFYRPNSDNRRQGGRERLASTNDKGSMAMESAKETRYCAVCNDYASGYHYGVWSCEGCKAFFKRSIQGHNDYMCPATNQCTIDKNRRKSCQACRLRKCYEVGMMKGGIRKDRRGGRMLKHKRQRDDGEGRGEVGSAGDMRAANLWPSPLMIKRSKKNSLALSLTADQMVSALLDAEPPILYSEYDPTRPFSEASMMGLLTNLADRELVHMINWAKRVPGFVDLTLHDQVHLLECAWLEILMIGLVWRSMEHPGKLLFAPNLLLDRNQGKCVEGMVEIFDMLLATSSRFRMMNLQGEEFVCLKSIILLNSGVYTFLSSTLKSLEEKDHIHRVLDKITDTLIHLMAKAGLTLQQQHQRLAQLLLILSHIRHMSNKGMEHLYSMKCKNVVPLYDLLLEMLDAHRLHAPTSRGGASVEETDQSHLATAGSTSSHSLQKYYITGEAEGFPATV
Sequence of Nuclear receptor subfamily 4 group A member 2 (Homo sapiens) (P43354 whole entry, looked up, the tested form may be a part): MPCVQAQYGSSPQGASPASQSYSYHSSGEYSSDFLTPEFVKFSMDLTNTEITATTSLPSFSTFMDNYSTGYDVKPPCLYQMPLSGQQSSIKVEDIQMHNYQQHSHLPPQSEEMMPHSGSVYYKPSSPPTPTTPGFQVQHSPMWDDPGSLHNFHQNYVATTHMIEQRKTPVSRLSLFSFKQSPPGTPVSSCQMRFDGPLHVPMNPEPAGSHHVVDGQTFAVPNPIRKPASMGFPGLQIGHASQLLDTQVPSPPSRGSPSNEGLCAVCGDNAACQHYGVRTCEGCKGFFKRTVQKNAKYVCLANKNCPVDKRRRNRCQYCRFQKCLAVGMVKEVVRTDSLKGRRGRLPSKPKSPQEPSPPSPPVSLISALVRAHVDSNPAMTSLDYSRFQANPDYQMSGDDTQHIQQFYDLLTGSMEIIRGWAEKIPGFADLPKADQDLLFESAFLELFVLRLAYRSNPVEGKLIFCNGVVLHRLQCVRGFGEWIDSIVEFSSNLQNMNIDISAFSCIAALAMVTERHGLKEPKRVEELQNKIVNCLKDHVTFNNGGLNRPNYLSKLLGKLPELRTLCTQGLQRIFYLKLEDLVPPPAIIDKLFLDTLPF
Sequence of Oxysterols receptor LXR-beta (Homo sapiens) (P55055 whole entry, looked up, the tested form may be a part): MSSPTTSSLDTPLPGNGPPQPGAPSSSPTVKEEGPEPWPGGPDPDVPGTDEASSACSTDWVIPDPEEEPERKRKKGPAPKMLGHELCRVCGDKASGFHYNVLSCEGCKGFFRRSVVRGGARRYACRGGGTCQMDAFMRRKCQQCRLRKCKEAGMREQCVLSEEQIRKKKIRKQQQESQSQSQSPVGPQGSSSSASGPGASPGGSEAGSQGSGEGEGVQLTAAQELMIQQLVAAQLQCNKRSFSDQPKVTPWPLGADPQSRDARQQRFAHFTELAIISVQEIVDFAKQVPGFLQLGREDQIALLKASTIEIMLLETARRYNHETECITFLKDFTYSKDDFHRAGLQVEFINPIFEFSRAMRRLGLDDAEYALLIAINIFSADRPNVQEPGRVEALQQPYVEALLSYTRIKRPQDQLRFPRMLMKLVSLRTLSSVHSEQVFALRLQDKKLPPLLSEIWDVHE
Sequence of Hepatocyte nuclear factor 4-alpha (Homo sapiens) (P41235 whole entry, looked up, the tested form may be a part): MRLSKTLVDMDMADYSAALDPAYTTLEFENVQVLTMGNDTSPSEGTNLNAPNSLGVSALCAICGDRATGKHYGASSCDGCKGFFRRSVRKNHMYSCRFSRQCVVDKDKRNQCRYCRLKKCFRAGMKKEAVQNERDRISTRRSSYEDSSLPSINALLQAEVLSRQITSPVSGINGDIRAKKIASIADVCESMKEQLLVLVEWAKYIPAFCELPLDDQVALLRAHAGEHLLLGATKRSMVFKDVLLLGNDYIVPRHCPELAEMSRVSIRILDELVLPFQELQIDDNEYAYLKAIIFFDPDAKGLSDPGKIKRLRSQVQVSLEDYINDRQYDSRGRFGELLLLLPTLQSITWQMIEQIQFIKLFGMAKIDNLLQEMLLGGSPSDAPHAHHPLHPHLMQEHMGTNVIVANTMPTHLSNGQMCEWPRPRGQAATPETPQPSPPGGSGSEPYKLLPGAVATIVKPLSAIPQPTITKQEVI

On to `CCCCCCCCCCCCBr`, for which the compound was called inactive in test [1], in test [2], in [3], in test [4], in test [5] and in test [6]. Also, the compound was called inactive in test [7], in test [8], in test [9] and in [10].
On to `CN(C)CCN(C)C`, for which the result in [1], in test [2], in [3], in test [4], in test [11] and in [6] was inactive. For the same compound, the compound was classed as inactive in test [12], in test [13], in test [14], in [7], in [15] and in test [16]. The call in test [9] and in test [10] was inactive.
In the case of `[F][Sn]([c]1ccccc1)([c]1ccccc1)[c]1ccccc1`, the result in [1], in test [3], in test [11], in test [12], in test [14] and in test [15] was inactive. The half-maximal activity concentration (AC50) in [2] was 0.332 µM (active); in test [4], 0.326 µM (active); in [16] it was 0.00363 µM (active); in test [9] it was 2.24 µM (active); in test [10], 0.294 µM (active).
`Brc1ccc(Oc2c(Br)cc(Br)cc2Br)c(Br)c1`: the outcome in test [1], in test [2], in test [17], in [4], in test [18] and in test [11] was inactive. Further, the outcome in test [5], in test [6], in test [12], in test [13], in [14] and in test [8] was inactive. Besides, the compound was called inactive in [15], in test [16], in [9] and in test [10].
For the compound `[Cl][Sn]([c]1ccccc1)([c]1ccccc1)[c]1ccccc1`, the compound was classed as inactive in [1], in test [3], in test [18], in test [19], in test [12] and in test [14]. In addition, the outcome in test [8] was inactive. The half-maximal activity concentration (AC50) in [2] was 0.24 µM (active); in test [4] it was 0.242 µM (active); in test [7], 0.228 µM (active); in test [16], 0.00688 µM (active); in test [9] it was 1.53 µM (active); in test [10], 0.216 µM (active).

For the origin of these results see PubChem BioAssay (EPA / NIEHS).
